# Measurements: the supplement of paper PMC6411743
# ± gives the standard deviation of the averaged measurements. The full data set covers some 5,400 targets. This sample favours those with the largest changes.
# Compound: Nc1nc2c(ncn2[C@@H]2O[C@H](COP(=O)(O)OP(=O)(O)OP(=O)(O)O)[C@@H](O)[C@H]2O)c(=O)[nH]1 [guanosine triphosphate]
# Assay: NP40-soluble protein abundance relative to vehicle (solubility fold change) (ratio); higher = more soluble protein in presence of GTP
# How it was run: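 Across three independent experiments, values are fold changes against the detergent-processed vehicle for each replicate, based on vsn-normalised intensities. The samples were Jurkat crude lysate treated with eight concentrations (0.1 to 10 mM) for 10 min at room temperature and then 3 min at 37 °C. Lysate was solubilised with 0.8% NP40 and benzonase, ultracentrifuged, and the supernatant analysed by TMT-labelled LC-MS/MS.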
# UniProt Q9Y2C4, sequence (Q9Y2C4 whole entry): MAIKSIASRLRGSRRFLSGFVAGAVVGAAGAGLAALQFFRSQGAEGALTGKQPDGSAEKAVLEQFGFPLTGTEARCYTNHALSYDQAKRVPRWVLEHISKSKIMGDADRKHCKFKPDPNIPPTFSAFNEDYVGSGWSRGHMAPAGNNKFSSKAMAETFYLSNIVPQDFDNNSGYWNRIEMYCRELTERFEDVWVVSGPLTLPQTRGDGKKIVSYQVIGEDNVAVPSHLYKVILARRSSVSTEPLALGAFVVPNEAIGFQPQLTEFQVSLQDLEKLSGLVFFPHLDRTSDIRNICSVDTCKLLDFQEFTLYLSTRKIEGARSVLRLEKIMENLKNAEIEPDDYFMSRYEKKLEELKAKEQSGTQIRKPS
# UniProt Q93052, sequence (Q93052 whole entry, one chain of several): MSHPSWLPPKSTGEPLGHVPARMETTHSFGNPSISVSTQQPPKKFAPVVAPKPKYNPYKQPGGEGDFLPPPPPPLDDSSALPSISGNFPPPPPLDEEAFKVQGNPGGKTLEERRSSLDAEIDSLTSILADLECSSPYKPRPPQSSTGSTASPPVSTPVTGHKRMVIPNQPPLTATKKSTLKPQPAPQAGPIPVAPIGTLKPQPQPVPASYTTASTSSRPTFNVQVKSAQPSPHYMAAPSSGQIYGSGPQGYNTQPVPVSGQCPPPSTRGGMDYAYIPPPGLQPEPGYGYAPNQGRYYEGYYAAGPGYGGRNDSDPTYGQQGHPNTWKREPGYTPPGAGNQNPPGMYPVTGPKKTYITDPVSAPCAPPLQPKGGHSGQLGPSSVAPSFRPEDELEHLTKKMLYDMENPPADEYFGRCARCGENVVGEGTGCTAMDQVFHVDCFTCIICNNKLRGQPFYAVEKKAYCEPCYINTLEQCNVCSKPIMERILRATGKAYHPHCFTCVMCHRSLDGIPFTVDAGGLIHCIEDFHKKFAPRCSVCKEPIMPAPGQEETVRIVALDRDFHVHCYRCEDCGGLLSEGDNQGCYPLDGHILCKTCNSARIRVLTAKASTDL
# UniProt Q96CT7, sequence (Q96CT7 whole entry): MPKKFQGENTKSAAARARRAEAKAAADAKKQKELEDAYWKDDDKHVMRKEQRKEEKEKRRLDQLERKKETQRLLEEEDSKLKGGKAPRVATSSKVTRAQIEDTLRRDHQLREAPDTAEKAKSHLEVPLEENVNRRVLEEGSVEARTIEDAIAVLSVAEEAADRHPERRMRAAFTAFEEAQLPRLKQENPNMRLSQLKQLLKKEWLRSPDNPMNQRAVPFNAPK
# UniProt Q9UBV8, sequence (Q9UBV8 whole entry): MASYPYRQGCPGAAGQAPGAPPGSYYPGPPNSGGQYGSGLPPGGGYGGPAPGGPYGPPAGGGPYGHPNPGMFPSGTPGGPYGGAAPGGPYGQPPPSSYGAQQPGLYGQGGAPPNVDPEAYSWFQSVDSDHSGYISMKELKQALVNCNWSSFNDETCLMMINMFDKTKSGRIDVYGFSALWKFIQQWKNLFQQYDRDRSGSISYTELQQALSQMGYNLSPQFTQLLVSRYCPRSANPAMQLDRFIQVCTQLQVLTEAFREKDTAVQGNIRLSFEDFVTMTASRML
# UniProt Q9UL25, sequence (Q9UL25 whole entry): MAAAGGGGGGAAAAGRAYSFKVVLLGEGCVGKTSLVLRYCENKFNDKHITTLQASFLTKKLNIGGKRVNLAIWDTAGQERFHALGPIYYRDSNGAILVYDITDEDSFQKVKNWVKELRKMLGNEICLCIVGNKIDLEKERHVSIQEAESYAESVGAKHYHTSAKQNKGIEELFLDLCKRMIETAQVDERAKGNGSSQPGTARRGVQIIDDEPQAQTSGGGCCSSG
# UniProt Q9Y508, sequence (Q9Y508 whole entry): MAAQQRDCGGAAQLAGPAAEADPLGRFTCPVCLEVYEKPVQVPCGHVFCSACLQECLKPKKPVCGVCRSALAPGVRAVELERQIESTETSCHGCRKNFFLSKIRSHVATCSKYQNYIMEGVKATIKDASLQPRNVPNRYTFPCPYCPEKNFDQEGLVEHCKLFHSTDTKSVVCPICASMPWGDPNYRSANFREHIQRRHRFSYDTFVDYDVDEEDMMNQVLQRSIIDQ
# UniProt Q9NRX1, sequence (Q9NRX1 whole entry): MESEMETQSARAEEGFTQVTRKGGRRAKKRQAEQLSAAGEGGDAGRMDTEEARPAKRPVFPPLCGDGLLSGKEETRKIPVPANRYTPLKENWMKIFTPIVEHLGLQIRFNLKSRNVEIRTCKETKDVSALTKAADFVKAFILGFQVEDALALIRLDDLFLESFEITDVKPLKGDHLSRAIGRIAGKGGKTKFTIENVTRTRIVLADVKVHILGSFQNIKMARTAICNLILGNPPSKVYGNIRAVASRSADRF
# UniProt Q9BUQ8, sequence (Q9BUQ8 whole entry): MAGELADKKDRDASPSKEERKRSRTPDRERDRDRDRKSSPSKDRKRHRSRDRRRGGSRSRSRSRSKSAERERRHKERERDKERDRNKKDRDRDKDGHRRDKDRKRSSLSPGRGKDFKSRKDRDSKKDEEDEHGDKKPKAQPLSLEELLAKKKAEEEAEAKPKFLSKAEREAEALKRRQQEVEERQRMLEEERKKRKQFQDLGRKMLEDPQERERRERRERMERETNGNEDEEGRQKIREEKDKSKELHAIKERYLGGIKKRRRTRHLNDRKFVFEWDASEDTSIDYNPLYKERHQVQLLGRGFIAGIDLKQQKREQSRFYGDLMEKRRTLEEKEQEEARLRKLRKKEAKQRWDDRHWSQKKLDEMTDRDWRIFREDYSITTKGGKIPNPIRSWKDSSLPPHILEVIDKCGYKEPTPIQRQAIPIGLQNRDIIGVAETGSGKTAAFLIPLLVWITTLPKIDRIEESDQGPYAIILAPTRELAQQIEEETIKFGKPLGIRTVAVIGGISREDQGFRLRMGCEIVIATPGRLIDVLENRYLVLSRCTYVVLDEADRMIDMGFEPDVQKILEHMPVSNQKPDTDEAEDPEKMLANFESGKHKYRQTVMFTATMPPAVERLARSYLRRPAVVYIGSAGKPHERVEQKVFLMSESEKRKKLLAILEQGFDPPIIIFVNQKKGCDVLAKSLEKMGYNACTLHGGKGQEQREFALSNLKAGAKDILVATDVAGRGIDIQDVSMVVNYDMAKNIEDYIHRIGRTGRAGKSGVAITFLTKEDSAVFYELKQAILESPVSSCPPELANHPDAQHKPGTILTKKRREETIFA
# UniProt Q9NS23, sequence (Q9NS23 whole entry): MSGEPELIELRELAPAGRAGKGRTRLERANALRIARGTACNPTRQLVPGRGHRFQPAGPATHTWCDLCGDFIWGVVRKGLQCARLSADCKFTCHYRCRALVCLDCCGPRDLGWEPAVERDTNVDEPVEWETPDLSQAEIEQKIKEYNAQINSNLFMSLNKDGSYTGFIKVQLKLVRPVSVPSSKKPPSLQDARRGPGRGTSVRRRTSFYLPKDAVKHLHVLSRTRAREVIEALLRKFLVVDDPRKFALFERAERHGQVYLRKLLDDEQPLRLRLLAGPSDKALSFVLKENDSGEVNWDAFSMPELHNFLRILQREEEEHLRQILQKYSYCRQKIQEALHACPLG
# UniProt Q9UMX0, sequence (Q9UMX0 whole entry): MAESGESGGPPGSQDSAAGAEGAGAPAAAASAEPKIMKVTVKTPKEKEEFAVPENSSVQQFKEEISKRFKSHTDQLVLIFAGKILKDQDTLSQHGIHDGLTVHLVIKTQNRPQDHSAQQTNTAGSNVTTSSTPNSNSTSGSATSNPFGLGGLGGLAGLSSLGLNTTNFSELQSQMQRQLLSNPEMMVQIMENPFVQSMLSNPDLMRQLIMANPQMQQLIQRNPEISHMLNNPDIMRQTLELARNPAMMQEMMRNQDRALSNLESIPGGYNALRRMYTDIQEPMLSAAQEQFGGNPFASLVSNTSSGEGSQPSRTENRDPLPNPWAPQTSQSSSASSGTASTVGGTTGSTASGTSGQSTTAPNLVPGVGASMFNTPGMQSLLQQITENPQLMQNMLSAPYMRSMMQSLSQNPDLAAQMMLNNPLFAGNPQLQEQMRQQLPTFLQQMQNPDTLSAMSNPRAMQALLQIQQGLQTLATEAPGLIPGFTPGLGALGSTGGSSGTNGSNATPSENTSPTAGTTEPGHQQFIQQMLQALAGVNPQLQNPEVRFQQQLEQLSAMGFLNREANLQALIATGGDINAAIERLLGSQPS
# UniProt Q9NYL9, sequence (Q9NYL9 whole entry): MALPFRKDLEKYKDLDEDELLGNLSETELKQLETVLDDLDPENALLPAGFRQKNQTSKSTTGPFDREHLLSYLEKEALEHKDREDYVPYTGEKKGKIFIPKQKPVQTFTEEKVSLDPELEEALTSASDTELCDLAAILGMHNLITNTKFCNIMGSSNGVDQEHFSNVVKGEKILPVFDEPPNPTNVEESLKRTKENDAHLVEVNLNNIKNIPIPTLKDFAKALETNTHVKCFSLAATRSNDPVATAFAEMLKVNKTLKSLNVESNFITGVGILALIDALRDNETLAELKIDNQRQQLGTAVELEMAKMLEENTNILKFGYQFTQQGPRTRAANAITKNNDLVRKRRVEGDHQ
# UniProt Q9H8M2, sequence (Q9H8M2 whole entry): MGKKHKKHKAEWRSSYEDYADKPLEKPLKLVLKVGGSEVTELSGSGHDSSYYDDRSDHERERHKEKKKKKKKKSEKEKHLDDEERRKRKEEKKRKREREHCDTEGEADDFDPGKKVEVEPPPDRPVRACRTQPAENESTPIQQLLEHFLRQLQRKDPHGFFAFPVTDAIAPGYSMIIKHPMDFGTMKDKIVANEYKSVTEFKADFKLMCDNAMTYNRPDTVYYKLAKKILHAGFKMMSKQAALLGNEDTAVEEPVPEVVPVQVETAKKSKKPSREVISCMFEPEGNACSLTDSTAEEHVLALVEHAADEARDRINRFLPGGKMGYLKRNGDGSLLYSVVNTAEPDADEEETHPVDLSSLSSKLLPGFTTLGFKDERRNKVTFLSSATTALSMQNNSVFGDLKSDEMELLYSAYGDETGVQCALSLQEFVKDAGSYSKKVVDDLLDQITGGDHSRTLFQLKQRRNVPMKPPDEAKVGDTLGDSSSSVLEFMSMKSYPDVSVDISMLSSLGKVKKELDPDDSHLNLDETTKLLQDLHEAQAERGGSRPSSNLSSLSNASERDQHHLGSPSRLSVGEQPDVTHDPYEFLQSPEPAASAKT
Target,NP40-soluble protein abundance (concentration: 0.1mM),NP40-soluble protein abundance (concentration: 0.5mM),NP40-soluble protein abundance (concentration: 1mM),NP40-soluble protein abundance (concentration: 2mM),NP40-soluble protein abundance (concentration: 4mM),NP40-soluble protein abundance (concentration: 6mM),NP40-soluble protein abundance (concentration: 8mM),NP40-soluble protein abundance (concentration: 10mM)
HIRIP3 (UniProt Q9BW71),0.932 ± 0.071,0.925 ± 0.089,1.01 ± 0.1,0.983 ± 0.15,1.04 ± 0.14,1.07 ± 0.14,1.13 ± 0.06,1.14 ± 0.094
UniProt Q9NS23|Q9NS23-2|Q9NS23-3|Q9NS23-4|Q9NS23-5,0.978 ± 0.032,1.03 ± 0.098,1.04 ± 0.051,1.04 ± 0.058,1.05 ± 0.09,1.01 ± 0.022,0.971 ± 0.056,0.968 ± 0.11
UniProt Q96MT7-2,1.09 ± 0.063,0.959 ± 0.033,1 ± 0.093,0.863 ± 0.12,0.869 ± 0.04,0.915 ± 0.14,0.834 ± 0.052,0.786 ± 0.082
TMOD3 (UniProt Q9NYL9),0.878 ± 0.033,0.855 ± 0.044,1.03 ± 0.039,1.01 ± 0.029,1.02 ± 0.019,1.02 ± 0.026,1 ± 0.048,1.08 ± 0.04
UniProt Q9Y3D0,0.836 ± 0.067,0.869 ± 0.033,1.02 ± 0.042,1.04 ± 0.049,0.987 ± 0.043,1.04 ± 0.013,1.04 ± 0.089,1.09 ± 0.17
CCDC124 (UniProt Q96CT7),1.01 ± 0.047,0.984 ± 0.019,1.12 ± 0.063,1.17 ± 0.067,1.41 ± 0.17,1.57 ± 0.22,1.61 ± 0.22,2.24 ± 0.18
UniProt Q9NZM5,0.985 ± 0.053,0.939 ± 0.14,1.04 ± 0.083,1.03 ± 0.17,1.05 ± 0.16,1.07 ± 0.21,1.18 ± 0.17,1.13 ± 0.093
UniProt Q9UMX0|Q9UMX0-2,0.999 ± 0.07,0.998 ± 0.015,1.09 ± 0.11,1.02 ± 0.032,1.012 ± 0.0015,0.994 ± 0.039,1.02 ± 0.053,1.01 ± 0.039
SF3B5 (UniProt Q9BWJ5),1.1 ± 0.16,1.11 ± 0.16,1.17 ± 0.23,1.27 ± 0.2,1.25 ± 0.21,1.33 ± 0.15,1.31 ± 0.19,1.38 ± 0.22
UniProt Q96LT9|Q96LT9-2,1.26 ± 0.038,1.16 ± 0.16,1.42 ± 0.12,1.49 ± 0.3,1.61 ± 0.28,1.6 ± 0.35,1.72 ± 0.51,1.8 ± 0.54
UniProt Q9UII2,0.946 ± 0.08,0.972 ± 0.11,1.01 ± 0.078,0.936 ± 0.1,0.875 ± 0.1,0.908 ± 0.14,0.93 ± 0.07,0.963 ± 0.07
CDV3 (UniProt Q9UKY7),0.957 ± 0.072,1.05 ± 0.071,0.915 ± 0.072,0.955 ± 0.11,0.889 ± 0.093,1 ± 0.092,1.09 ± 0.083,1.11 ± 0.068
NCOA5 (UniProt Q9HCD5),1.03 ± 0.053,1 ± 0.028,1.084 ± 0.0085,1.22 ± 0.043,1.58 ± 0.053,1.81 ± 0.059,2.15 ± 0.18,2.4 ± 0.19
RNF114 (UniProt Q9Y508),0.95 ± 0.011,0.967 ± 0.032,0.924 ± 0.041,0.91 ± 0.068,0.895 ± 0.057,0.897 ± 0.056,0.876 ± 0.072,0.888 ± 0.084
UniProt Q96T23|Q96T23-2,1.02 ± 0.028,1.09 ± 0.081,1.25 ± 0.014,1.45 ± 0.1,1.72 ± 0.22,2.07 ± 0.29,2.49 ± 0.49,2.71 ± 0.62
NCAPG (UniProt Q9BPX3),0.992 ± 0.015,1.06 ± 0.016,0.986 ± 0.03,1.03 ± 0.044,0.978 ± 0.042,1.01 ± 0.047,0.987 ± 0.056,1.01 ± 0.031
UniProt Q9H8M2|Q9H8M2-3|Q9H8M2-6,0.966 ± 0.054,1.05 ± 0.13,1.03 ± 0.085,0.995 ± 0.033,1.04 ± 0.11,1.13 ± 0.12,1.11 ± 0.029,1.09 ± 0.04
GPKOW (UniProt Q92917),0.974 ± 0.07,0.995 ± 0.067,1.02 ± 0.077,0.975 ± 0.086,0.968 ± 0.071,0.99 ± 0.059,0.998 ± 0.057,1.01 ± 0.088
UniProt Q93052|A0A087WZF1|C9JXK9,0.985 ± 0.047,0.946 ± 0.086,0.944 ± 0.072,0.906 ± 0.071,0.884 ± 0.063,0.896 ± 0.081,0.906 ± 0.083,0.901 ± 0.09
NUDC (UniProt Q9Y266),0.924 ± 0.044,0.938 ± 0.06,0.931 ± 0.058,0.88 ± 0.077,0.852 ± 0.063,0.893 ± 0.076,0.885 ± 0.056,0.872 ± 0.069
LARS (UniProt Q9P2J5),1.05 ± 0.078,1.13 ± 0.15,1.07 ± 0.18,1.17 ± 0.26,1.2 ± 0.26,1.21 ± 0.28,1.16 ± 0.24,1.09 ± 0.23
PEF1 (UniProt Q9UBV8),0.946 ± 0.077,0.888 ± 0.036,0.995 ± 0.1,0.994 ± 0.043,1.03 ± 0.076,0.993 ± 0.063,0.891 ± 0.084,1.02 ± 0.14
NOP58 (UniProt Q9Y2X3),1.01 ± 0.049,1.02 ± 0.019,1.07 ± 0.075,1.19 ± 0.044,1.4 ± 0.066,1.58 ± 0.13,1.77 ± 0.11,2.07 ± 0.16
UniProt Q96JM7|Q96JM7-2,1.13 ± 0.15,1.14 ± 0.016,1.08 ± 0.16,1.13 ± 0.078,1.1 ± 0.2,1.23 ± 0.031,1.11 ± 0.056,1.15 ± 0.073
PNO1 (UniProt Q9NRX1),1.04 ± 0.082,1.09 ± 0.17,1.14 ± 0.19,1.15 ± 0.28,1.09 ± 0.27,1.09 ± 0.3,1.15 ± 0.28,1.15 ± 0.32
UniProt Q9Y2C4|Q9Y2C4-3|Q9Y2C4-4,1.2 ± 0.083,1.12 ± 0.049,1.11 ± 0.083,1.14 ± 0.088,1.08 ± 0.033,1.07 ± 0.081,1.01 ± 0.034,1.03 ± 0.044
RAB21 (UniProt Q9UL25),0.998 ± 0.058,0.967 ± 0.036,0.87 ± 0.016,0.862 ± 0.011,0.837 ± 0.029,0.84 ± 0.039,0.812 ± 0.048,0.813 ± 0.093
DDX23 (UniProt Q9BUQ8),1.04 ± 0.036,1.09 ± 0.067,1.19 ± 0.12,1.27 ± 0.075,1.55 ± 0.18,1.62 ± 0.19,1.89 ± 0.28,1.93 ± 0.23
